Source: PubChem BioAssay
Activity calls are given as the source filed them. The rule behind the calls is not given here.

Tested on: Aerobactin synthetase IucA (Klebsiella pneumoniae hvKP1)
Test: IucA enzyme inhibition, primary screen, biochemical, Spectrum library (AID 1346200);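 note: 100% = wells without compound and 0% = wells lacking enzyme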
Conditions: malachite green pyrophosphate, A620, at 8 µM, stronger effect = lower value

| Structure (SMILES) | activity remaining |
| --- | --- |
| O=C(/C=C/c1ccc(O)cc1)c1ccc(O)cc1O | 98.7% (inactive) |
| C[N+](C)(C)CCO | 126% (inactive) |
| OCCN1CCN(CCCN2c3ccccc3Sc3ccc(Cl)cc32)CC1 | 121% (inactive) |
| CC(N)C(=O)OC(C)(C)Cc1ccc(Cl)cc1 (configuration not stated) | 86.1% (inactive) |
| O=C(O)CCc1nc(-c2ccccc2)c(-c2ccccc2)o1 | 111% (inactive) |
| Clc1ccc(C(c2ccccc2Cl)C(Cl)Cl)cc1 (configuration not stated) | 92.7% (inactive) |
| C[n+]1cc2c3c(ccc2c2ccc4cc5c(cc4c21)OCO5)OCO3 | 97.5% (inactive) |
| NC12CC3CC(CC(C3)C1)C2 | 107% (inactive) |
| CCCCCCCCCCCCCC(=O)O[C@@H]1[C@@H](C)[C@@]2(O)[C@@H](C=C(CO)C[C@]3(O)C(=O)C(C)=C[C@@H]23)[C@@H]2C(C)(C)[C@]12OC(C)=O | 115% (inactive) |
| O=C(O)c1cc2cc(Cc3cccnc3)ccc2o1 | 121% (inactive) |
| O=C(O)c1cc2cc(F)ccc2[nH]1 | 106% (inactive) |
| CC(C)NCC(O)COc1cccc2[nH]ccc12 (configuration not stated) | 103% (inactive) |
| CN=C(N)NCCC[C@H](N)C(=O)O | 116% (inactive) |
| N=C(N)SCCN | 98.6% (inactive) |
| NNc1nncc2ccccc12 | 102% (inactive) |
| CN1CCC[C@@H]1CCO[C@](C)(c1ccccc1)c1ccc(Cl)cc1 | 99.3% (inactive) |
| O=c1cc(-c2ccc(O)cc2)oc2cc(O)cc(O)c12 | 113% (inactive) |
| CC[C@@]1(C2O[C@@H](C3O[C@@](O)(CC)[C@H](C)C[C@@H]3C)C[C@@H]2C)CC[C@H]([C@]2(C)CCC3(C[C@H](O)[C@@H](C)[C@@H]([C@H](C)[C@@H](OC)[C@H](C)C(=O)O)O3)O2)O1 (some centres not stated) | 112% (inactive) |
| CN1C(=O)CC[C@H]1c1cccnc1 | 101% (inactive) |
| NCCCCN | 91.8% (inactive) |
| O=C1c2c(O)ccc(O)c2C(=O)c2c(NCCNCCO)ccc(NCCNCCO)c21 | 107% (inactive) |
| CCn1cc(C(=O)O)c(=O)c2ccc(C)nc21 | 117% (inactive) |
| CN(C)c1ccc(O)c2c1C[C@H]1C[C@H]3[C@H](N(C)C)C(=O)C(C(N)=O)=C(O)[C@@]3(O)C(=O)C1=C2O | 105% (inactive) |
| CCCN(CCC)C(=O)C(CCC(=O)O)NC(=O)c1ccccc1 (configuration not stated) | 115% (inactive) |
| Oc1ccc(/C=C/c2cc(O)cc(O)c2)cc1 | 110% (inactive) |
| CN1CCN(C2=Nc3cc(Cl)ccc3Nc3ccccc32)CC1 | 120% (inactive) |
| Oc1cc(O)c2c(c1)O[C@H](c1ccc(O)c(O)c1)[C@@H](O)C2 | 93% (inactive) |
| CN1CCN(CCCN2c3ccccc3Sc3ccc(Cl)cc32)CC1 | 123% (inactive) |
| CCN(CC)CCOC(=O)C1(C2CCCCC2)CCCCC1 | 125% (inactive) |
| COc1ccccc1OCC(O)CN1CCN(CC(=O)Nc2c(C)cccc2C)CC1 (configuration not stated) | 122% (inactive) |

Tested on: Aerobactin synthetase IucA (Klebsiella pneumoniae, hypervirulent)
Test: biochemical IucA inhibition screen of LOPAC library by absorbance (AID 1346212);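 note: 100% = no compound wells and 0% = no enzyme wells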
Conditions: IucA enzyme assay, absorbance (OD) readout; stronger effect = lower value; concentration not given here

| Structure (SMILES) | remaining activity |
| --- | --- |
| NC(=O)c1ncn([C@@H]2O[C@H](CO)[C@@H](O)[C@H]2O)n1 | 96.8% (inactive) |
| CC1OC1P(=O)(O)O (configuration not stated) | 105% (inactive) |
| CC(C(=O)O)c1cccc(C(=O)c2ccccc2)c1 (configuration not stated) | 120% (inactive) |
| CC[N+](CC)(CC)CCOc1cccc(OCC[N+](CC)(CC)CC)c1OCC[N+](CC)(CC)CC | 111% (inactive) |
| CC(CN1c2ccccc2Sc2ccccc21)N(C)C (configuration not stated) | 109% (inactive) |
| NCCCCC(=O)O | 104% (inactive) |
| CC(=O)OC(C)C[N+](C)(C)C (configuration not stated) | 119% (inactive) |
| COc1cc([C@@H]2c3cc4c(cc3[C@H](O)[C@H]3COC(=O)[C@H]23)OCO4)cc(OC)c1OC | 124% (inactive) |
| O=C(/C=C/c1ccc(O)cc1)c1ccc(O)cc1O | 93.6% (inactive) |
| C[N+](C)(C)CCO | 112% (inactive) |
| OCCN1CCN(CCCN2c3ccccc3Sc3ccc(Cl)cc32)CC1 | 112% (inactive) |
| CC(N)C(=O)OC(C)(C)Cc1ccc(Cl)cc1 (configuration not stated) | 119% (inactive) |
| O=C(O)CCc1nc(-c2ccccc2)c(-c2ccccc2)o1 | 116% (inactive) |
| Clc1ccc(C(c2ccccc2Cl)C(Cl)Cl)cc1 (configuration not stated) | 111% (inactive) |
| C[n+]1cc2c3c(ccc2c2ccc4cc5c(cc4c21)OCO5)OCO3 | 102% (inactive) |
| NC12CC3CC(CC(C3)C1)C2 | 119% (inactive) |
| CCCCCCCCCCCCCC(=O)O[C@@H]1[C@@H](C)[C@@]2(O)[C@@H](C=C(CO)C[C@]3(O)C(=O)C(C)=C[C@@H]23)[C@@H]2C(C)(C)[C@]12OC(C)=O | 75.1% (inactive) |
| O=C(O)c1cc2cc(Cc3cccnc3)ccc2o1 | 104% (inactive) |
| O=C(O)c1cc2cc(F)ccc2[nH]1 | 86.3% (inactive) |

| Structure (SMILES) | remaining activity |
| --- | --- |
| CC(C)NCC(O)COc1cccc2[nH]ccc12 (configuration not stated) | 116% (inactive) |
| CN=C(N)NCCC[C@H](N)C(=O)O | 111% (inactive) |
| N=C(N)SCCN | 109% (inactive) |
| NNc1nncc2ccccc12 | 101% (inactive) |
| CN1CCC[C@@H]1CCO[C@](C)(c1ccccc1)c1ccc(Cl)cc1 | 109% (inactive) |
| O=c1cc(-c2ccc(O)cc2)oc2cc(O)cc(O)c12 | 107% (inactive) |
| CN1C(=O)CC[C@H]1c1cccnc1 | 122% (inactive) |
| NCCCCN | 94.5% (inactive) |
| O=C1c2c(O)ccc(O)c2C(=O)c2c(NCCNCCO)ccc(NCCNCCO)c21 | 110% (inactive) |
| CCn1cc(C(=O)O)c(=O)c2ccc(C)nc21 | 122% (inactive) |
| CN(C)c1ccc(O)c2c1C[C@H]1C[C@H]3[C@H](N(C)C)C(=O)C(C(N)=O)=C(O)[C@@]3(O)C(=O)C1=C2O | 110% (inactive) |
| CCCN(CCC)C(=O)C(CCC(=O)O)NC(=O)c1ccccc1 (configuration not stated) | 99.4% (inactive) |
| Oc1ccc(/C=C/c2cc(O)cc(O)c2)cc1 | 75.6% (inactive) |
| CN1CCN(C2=Nc3cc(Cl)ccc3Nc3ccccc32)CC1 | 127% (inactive) |
| Oc1cc(O)c2c(c1)O[C@H](c1ccc(O)c(O)c1)[C@@H](O)C2 | 106% (inactive) |
| CN1CCN(CCCN2c3ccccc3Sc3ccc(Cl)cc32)CC1 | 86.1% (inactive) |
| CCN(CC)CCOC(=O)C1(C2CCCCC2)CCCCC1 | 92.7% (inactive) |
| COc1ccccc1OCC(O)CN1CCN(CC(=O)Nc2c(C)cccc2C)CC1 (configuration not stated) | 97.8% (inactive) |
